Compound activity: PubChem BioAssay, several laboratories
PP1 counter: PP1-alpha (human) inhibition in PP5 counter-screen; hit rate 0.9% among 320,000; inhibition, % at 6.7 µM; purified PP1alpha, OMFP fluorescence; P62136;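 active = inhibition above the mean inhibition of all tested compounds plus 3 SD, computed separately for each screening campaign, cut at about 15% in these data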
PG9 Ab binder: binds the HIV-1 gp120 antibody PG9; hit rate 0.43% among 360,000; inhibition, % at 6.7 µM; TR-FRET gp120-PG9 antibody binding; in the data active = inhibition above about 8.5%
NR1D1 modulator: modulates human Rev-erb alpha binding to DNA; Rev-erbα–FITC-DNA binding, fluorescence polarization, 90 min; hit rate 0.79% among 370,000; P20393; activity, % at 10 µM;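 active = activity above about 14%, limit read from the data; passing the limit was not always enough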;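 also: 0% = DMSO wells with 35 nM protein and 100% = DMSO wells with 750 nM protein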
GASC-1 inh: inhibitors of human GASC-1 (JMJD2C) demethylase. Q9H3R0. GST-JMJD2C(1-420) H3K9me3 demethylation, DELFIA europium. inhibition, % at 2.35 µM. hit rate 0.069% among 330,000. AID 2099;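 active = more than half of a compound's replicate wells show inhibition beyond 50%, single wells judged on their own value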;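 also: signal counts dimethyl H3K9 product captured on neutravidin plate; 0% = median of DMSO wells and 100% = 0.3 times that DMSO median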
Target sequence (Q9H3R0 1-420 limits assumed): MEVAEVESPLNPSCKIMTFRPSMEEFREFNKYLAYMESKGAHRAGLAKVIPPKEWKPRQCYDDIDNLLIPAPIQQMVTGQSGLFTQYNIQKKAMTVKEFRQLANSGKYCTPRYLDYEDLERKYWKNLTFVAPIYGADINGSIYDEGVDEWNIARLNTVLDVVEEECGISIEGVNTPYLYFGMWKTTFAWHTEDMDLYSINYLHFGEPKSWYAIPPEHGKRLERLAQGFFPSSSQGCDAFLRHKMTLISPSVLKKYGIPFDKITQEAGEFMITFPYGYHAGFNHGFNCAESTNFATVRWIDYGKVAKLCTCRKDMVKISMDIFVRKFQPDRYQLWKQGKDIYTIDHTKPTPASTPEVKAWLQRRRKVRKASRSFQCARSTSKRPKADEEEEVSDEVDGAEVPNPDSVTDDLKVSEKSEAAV
KLK7 zymogen act: activators of human kallikrein-7 zymogen. P49862. purified proKLK7, EDANS-DABCYL substrate fluorescence; 100% is mature enzyme control, 0% vehicle. activation, % at 7 µM. hit rate 0.9% among 370,000. AID 652039;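 active = activation above the mean of all tested compounds plus 3 SD, computed per campaign excluding outliers beyond control limits, cut at about 13% in these data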
PP5 inh: inhibitors of human protein phosphatase 5 (PP5) | hit rate 0.18% among 320,000 | P53041 | purified PP5c, OMFP substrate fluorescence | inhibition, % at 6.7 µM;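 active = inhibition above the campaign's mean inhibition across all tested compounds plus 3 SD, cut at about 9.5% in these data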;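 also: 0% = DMSO only and 100% = 100 µM cantharidin control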
PP1 inh confirm: human PP1 phosphatase inhibition, confirmation; shares compounds with PP1 counter; purified PP1alpha, OMFP substrate fluorescence; hit rate 52% among 1,900; inhibition, % at 6.7 µM;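 active = mean PP1 inhibition above a set limit taken from the earlier primary screen, cut at about 15% in these data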
PP5 inh counter: PP5 phosphatase inhibition, counter-screen for PP1 inhibitors. inhibition, % at 6.7 µM. hit rate 4% among 1,900. AID 2360. purified PP5c, OMFP fluorescence. shares compounds with PP1 counter;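 active = mean PP5 inhibition over triplicate wells above about 9.5% taken from the earlier PP1 screen, limit read from the data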
An asterisk follows results filed as active; nt = no result shown. Hits are enriched below; roughly 2.8% of the tested compounds scored in any of these assays.

SMILES | PP1 counter | PG9 Ab binder | NR1D1 modulator | GASC-1 inh | KLK7 zymogen act | PP5 inh | PP1 inh confirm | PP5 inh counter
O=C(O)c1ccc(/C=N\Nc2ccc(S(=O)(=O)N3CCOCC3)cc2[N+](=O)[O-])cc1 | 0 | -1 | 14 | 1 | -1 | 1 | nt | nt
NC(=O)[C@H]1CC2(CC(c3cccc(NC(=O)CC(c4ccccc4)c4ccccc4)c3)=NO2)CN1C(=O)c1ccccc1C(=O)c1ccccc1 (stereo partly drawn) | 19* | 0 | -1 | -85 | 0 | 3 | 12 | 0
C=C(C)C(=O)Nc1cccc(C2=NOC3(C2)C[C@@H](C(N)=O)N(C(=O)C2(C)CC2)C3)c1 (stereo partly drawn) | 23* | 1 | -14 | 19 | -1 | 2 | 2 | -3
CC(C)OC(=O)CC(=O)c1sc2nc3c(cc2c1N)CN(C)CC3 | 23* | nt | nt | 5 | nt | 5 | 7 | 20*
CCC[C@H]1[C@@H](OC(=O)NC(CC)CC)CC[C@@]23CCCN2C(=O)CCC[C@@H]13 | nt | nt | 1 | nt | nt | nt | nt | nt
O=C(CSCc1nc2scc(-c3cccs3)c2c(=O)[nH]1)Nc1ccccn1 | 2 | -2 | -1 | 2 | -1 | 0 | nt | nt
O=C(CC(NC(=O)c1ccccc1Cl)c1ccccc1)NCCc1ccc(Cl)cc1 (stereo not drawn) | 19* | -1 | 1 | 6 | 0 | -2 | 6 | -1
COc1ccc(CN2C(=O)c3cccnc3C2Nc2cc(Cl)ccc2OC)cc1 (stereo not drawn) | 27* | -2 | -4 | 2 | 0 | 8 | 26* | -2
CCOc1ccc(NC(=O)c2cccc(-n3cccc3)c2)cc1S(=O)(=O)N1CCOCC1 | 22* | 0 | -36 | -8 | 0 | 4 | 23* | 1
CC1(OC(=O)c2ccco2)C(=O)C=C2C=C(c3ccsc3)OC=C2C1=O (stereo not drawn) | 18* | nt | nt | 5 | nt | 1 | 8 | -5
COCCSc1nnc(-c2cccnc2)n1Cc1ccccc1 | nt | nt | -6 | nt | 0 | nt | nt | nt
COc1ccc(-c2cc(-c3ccc(Cl)cc3)c(C#N)c(SCC(=O)O)n2)cc1 | 48* | 2 | -10 | 2 | -20 | 2 | 28* | 0
O=[N+]([O-])c1c(Nc2ccccc2)ccc2nonc12 | 0 | 1 | -1 | 8 | 0 | 0 | nt | nt
COc1ccc(NC(=O)NNC(=O)C(O)(c2ccccc2)c2ccccc2)cc1 | 21* | -1 | -2 | -1 | 0 | -2 | 1 | -3
SC(COCc1ccccc1)CN1CCN(Cc2ccc3c(c2)OCO3)CC1 (stereo not drawn) | 25* | nt | nt | 4 | nt | 0 | 2 | -4
S=C(Nc1ccc(Br)cc1)OCCN1CCCC12CCC(c1ccccc1)CC2 (stereo not drawn) | nt | nt | -1 | nt | nt | nt | nt | nt
O=C(Nc1ccc2c(c1)Cc1cc([N+](=O)[O-])ccc1-2)C(F)(F)F | nt | -2 | 9 | nt | 1 | nt | nt | nt
CCC1(CC)Cc2ccccc2-c2nc(NN)[nH]c(=O)c21 | 3 | 0 | 3 | -5 | 2 | 2 | nt | nt
COc1ccc(-c2cc(C(=O)NNC(=S)NC(=O)c3c(-c4ccccc4)noc3C)[nH]n2)cc1 | 18* | 0 | -14 | -26 | 0 | 2 | 17* | -1
C#CCOCCOCCOCCNc1nc(N2CCN(C(=O)[C@H](Cc3ccc(O)cc3)n3cc([C@@H](N)C(C)CC)nn3)CC2)nc(N2CCN(C(=O)[C@H](Cc3cc4ccccc4[nH]3)n3cc([C@@H](N)CC(C)C)nn3)CC2)n1 (stereo partly drawn) | 20* | 2 | 6 | -7 | 2 | 2 | -17 | -1
C#CCOCCOCCOCCNc1nc(N2CCN(C(=O)CCCCCCCCCCNC(=O)Cn3cc(CCCCCN)nn3)CC2)nc(N2CCN(C(=O)CCCCCCCCCCNC(=O)[C@H](CO)n3cc(CCCCCN)nn3)CC2)n1 | 35* | nt | nt | nt | nt | 0 | 15 | -2
